Reference: PubChem BioAssay (NCI)
The panel holds about 83,000 compounds, 20% with a hit somewhere; the sample as a whole holds those more often.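 Single-concentration screen, 48 h exposure, 96-well plates. Endpoint: percent growth. Below 10 = active.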 Calls of active or inactive are those of the source.

Experiments:
Assay in all cases: NCI-60 one-dose screen, 48 h (100 = growth as untreated, 0 = no growth, -100 = all killed)
Settings in all cases: 10 µM
NCI-H23 lung = system: NCI-H23 lung
NCI-H226 lung = system: NCI-H226 lung
HOP-62 NSCLC = system: HOP-62 NSCLC
NCI-H460 lung = system: NCI-H460 lung
HOP-92 NSCLC = system: HOP-92 NSCLC
NCI-H522 lung = system: NCI-H522 lung
A549/ATCC NSCLC = system: A549/ATCC NSCLC
786-0 renal = system: 786-0 renal
COLO 205 colon = system: COLO 205 colon
DU-145 prostate = system: DU-145 prostate
K-562 leukemia = system: K-562 leukemia
MALME-3M melanoma = system: MALME-3M melanoma
MDA-MB-231 breast = system: MDA-MB-231 breast
SF-268 CNS = system: SF-268 CNS
SF-295 CNS = system: SF-295 CNS
SF-539 CNS = system: SF-539 CNS
UACC-257 melanoma = system: UACC-257 melanoma
M14 melanoma = system: M14 melanoma
RXF 393 renal = system: RXF 393 renal

Measured: growth

O=C(NCCCCCCCCCC[P+](c1ccccc1)(c1ccccc1)c1ccccc1)c1ccc(-n2nc(-c3ccccc3O)nc2-c2ccccc2O)cc1
active: NCI-H23 lung -66.8% | NCI-H226 lung -58.9% | HOP-62 NSCLC -64.1% | NCI-H460 lung 8.35% | HOP-92 NSCLC -74.9% | NCI-H522 lung -78.3% | A549/ATCC NSCLC -51.9% | 786-0 renal -64% | COLO 205 colon -83.1% | DU-145 prostate -45.8% | K-562 leukemia 6.35% | MALME-3M melanoma -94% | MDA-MB-231 breast -73.6% | SF-268 CNS -28.8% | SF-295 CNS -90.4% | SF-539 CNS -95.9% | UACC-257 melanoma -71.5% | M14 melanoma -84.9%

CN1CCN(c2ccc(Nc3nc(N4CCN(S(=O)(=O)c5ccc(F)cc5)CC4)c4sccc4n3)cc2)CC1
active: NCI-H23 lung -64.4% | NCI-H226 lung -74.7% | HOP-62 NSCLC -49.6% | NCI-H460 lung -73% | HOP-92 NSCLC -66.3% | NCI-H522 lung -86.4% | A549/ATCC NSCLC -48.9% | 786-0 renal -72.6% | COLO 205 colon -79.9% | DU-145 prostate -84% | MALME-3M melanoma -97.9% | MDA-MB-231 breast -94.6% | RXF 393 renal -89.1% | SF-268 CNS -72.3% | SF-295 CNS -88.5% | SF-539 CNS -100% | UACC-257 melanoma -86.1% | M14 melanoma -56.9%

CC1=C2C(=C[C@@](C)(CO)[C@@H]2O)/C(=N\N)[C@](C)(O)C12CC2
active: NCI-H23 lung -77.8% | NCI-H226 lung -41.2% | HOP-62 NSCLC -27% | NCI-H460 lung -6.47% | HOP-92 NSCLC -22.6% | NCI-H522 lung -62.4% | A549/ATCC NSCLC 5.73% | 786-0 renal 6.59% | COLO 205 colon -79.4% | DU-145 prostate 1.63% | MALME-3M melanoma -76.2% | MDA-MB-231 breast -21% | RXF 393 renal -90.5% | SF-268 CNS -3.67% | SF-295 CNS -14.8% | SF-539 CNS -75.8% | UACC-257 melanoma -49.4% | M14 melanoma 5.88%
inactive: K-562 leukemia 19.3%

O=c1[nH]c2ccc(Cl)cc2cc1CSc1ccc(Nc2nccc(-c3ccc4ccccc4c3)n2)cc1
inactive: NCI-H23 lung 81.9% | NCI-H226 lung 50.5% | HOP-62 NSCLC 85.8% | NCI-H460 lung 20.8% | HOP-92 NSCLC 88.1% | NCI-H522 lung 80.5% | A549/ATCC NSCLC 22.7% | 786-0 renal 64.8% | COLO 205 colon 31.8% | DU-145 prostate 38.3% | K-562 leukemia 85.7% | MALME-3M melanoma 20% | MDA-MB-231 breast 55.2% | SF-268 CNS 68% | SF-295 CNS 111% | SF-539 CNS 94.1% | UACC-257 melanoma 112% | M14 melanoma 88.4%
